TDP1 cell CPT = qHTS for Inhibitors of human tyrosyl-DNA phosphodiesterase 1 (TDP1): qHTS in cells in presence of CPT. chicken DT40 Tdp1-/-;hTDP1 cells + 20 nM CPT, ATP luminescence, 48 h. 420,000 compounds, 12% hits. Potency, µM (highest dose often 46.2 µM), usual class: inhibitors. AID 686979, 2013; note: nearly all actives have a fitted effect of over 55% in size
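Chicken DT40 Tdp1-/- cells stably complemented with human TDP1 were seeded at 400 cells/well in medium containing 20 nM camptothecin, exposed to pin-transferred compounds, and grown at 37 °C for at least 48 hr. Viability was read as ATP luminescence.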
RORg inh = qHTS for inhibitors of ROR gamma transcriptional activity. Nuclear receptor ROR-gamma (Mus musculus), P51450. Drosophila S2 Gal4-RORgamma UAS-luciferase reporter, 20 h. Potency, µM (highest dose often 53.6 µM), usual class: inhibitors. 310,000 compounds, 5.4% hits. AID 2551, 2010; note: nearly all actives have a fitted effect of over 60% in size
Target sequence (P51450 whole entry, looked up, the tested form may be a part): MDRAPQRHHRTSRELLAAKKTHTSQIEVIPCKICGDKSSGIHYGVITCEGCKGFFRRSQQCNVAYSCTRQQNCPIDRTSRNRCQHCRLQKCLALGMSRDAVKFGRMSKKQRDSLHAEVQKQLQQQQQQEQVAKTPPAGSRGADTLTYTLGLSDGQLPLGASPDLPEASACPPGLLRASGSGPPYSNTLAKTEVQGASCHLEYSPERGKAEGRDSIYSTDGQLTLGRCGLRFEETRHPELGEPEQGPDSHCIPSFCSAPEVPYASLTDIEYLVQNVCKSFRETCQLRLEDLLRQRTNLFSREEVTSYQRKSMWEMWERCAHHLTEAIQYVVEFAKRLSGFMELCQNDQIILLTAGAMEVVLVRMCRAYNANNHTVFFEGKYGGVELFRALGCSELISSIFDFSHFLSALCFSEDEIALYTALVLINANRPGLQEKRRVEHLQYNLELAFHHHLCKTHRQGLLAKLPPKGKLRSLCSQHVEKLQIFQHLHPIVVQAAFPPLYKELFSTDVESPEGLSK
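Read-out: Photinus luciferase luminescence; inhibitors lower reporter signal. Insect Schneider cells with Gal4-ROR gamma fusion under metallothionein promoter, UAS reporter; 700 uM final copper sulfate induction, 20 hr, ambient temperature.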
IL-1B inflam inh = qHTS for Inhibitors of Inflammasome Signaling: IL-1-beta AlphaLISA Primary Screen. activity change, % at 57.5 µM. THP-1 LPS/ATP IL-1B secretion, AlphaLISA, 16 h; active compounds read low. AID 743279, 2014. 360,000 compounds, 4.7% hits; in the data active = activity change below about -50%; inconclusive = mostly about -30% to -49%
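THP-1 cells pretreated 1 hr with compounds (up to 57.5 uM final), then stimulated with LPS (250 ng/mL final) plus ATP (1.25 mM final); secreted IL-1B measured by AlphaLISA after 16 hr, decreased signal indicating inhibition.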
TDP1 cell noCPT = qHTS for Inhibitors of human tyrosyl-DNA phosphodiesterase 1 (TDP1): qHTS in cells in absence of CPT. 420,000 compounds, 15% hits. AID 686978, 2013. Potency, µM (series often up to 46.2 µM), usual class: inhibitors. DT40 Tdp1-/- hTDP1 cells, no CPT, ATP luminescence, 48 h; note: nearly all actives have a fitted effect of over 55% in size
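DT40 Tdp1-/-;hTDP1 cells, no CPT (DMSO vehicle only), 400 cells/well; compounds pin-transferred; ≥48 hr, 37 °C; CellTiter-Glo 30 min RT dark, luminescence read.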
VP16 counter = VP16 counterscreen qHTS for inhibitors of ROR gamma transcriptional activity; Drosophila S2 Gal4-VP16 UAS-luciferase, luminescence, 20 h; Potency, µM (highest dose often 53.6 µM), actives largely listed as inhibitors; 310,000 compounds, 3.5% hits;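 note: Gal4-VP16 expression switched on by copper sulfate through the metallothionein promoter; nearly all actives have a fitted effect of over 50% in size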
ELG1 repair inh = qHTS screen for small molecules that inhibit ELG1-dependent DNA repair in human embryonic kidney (HEK293T) cells expressing luciferase-tagged ELG1; HEK293T ELG1-luciferase reporter, luminescence, 16 h; DNA damage induced by 5-fluorouridine; 330,000 compounds, 2.3% hits; AID 504467, 2011; Potency, µM (highest dose often 46.1 µM), hits mostly inhibitors; note: nearly all actives have a fitted effect of over 55% in size
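Quantitative HTS, concentration-response format. 2,000 cells/well co-treated with 5-fluorouridine and compound, 16 hr in 5% CO2 at 37 °C; ONE-Glo luminescence read after 30 min.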
A number is an active result; n = inactive; u = inconclusive; x = no result given; [ ] = another dose, or the depositor's remark. Most compounds without a hit are left out; they make up all but 21% or so of the library. Unless noted, calls come from the whole dose curve; as a rule, active = well fitted curve in the direction sought with a large enough effect; inconclusive = small, poorly fitted or top-dose-only effect, or another doubt; inactive = no such curve, though single readings can be large; an effect the other way counts as inactive or inconclusive.

SMILES	TDP1 cell CPT	RORg inh	IL-1B inflam inh	TDP1 cell noCPT	VP16 counter	ELG1 repair inh
O=C(Nc1ncccc1O)c1cccc(S(=O)(=O)N2CCCc3ccccc32)c1	n	x	n	n	x	n
CCc1ccc(CNC(=O)c2cc(-c3ccc(Br)s3)nc3ccccc23)cc1	u	x	x	18µM	x	x
CCN(CC)CCN(Cc1cc2cc3c(cc2[nH]c1=O)OCO3)C(=S)NCC(C)C	n	n	n	n	n	u
O=C(O)c1ccc(S(=O)(=O)N(Cl)Cl)cc1	n	n	x	n	n	x
O=C(N/N=C/c1ccccn1)c1cc(Br)ccc1O	u	3.98µM	n	u	4.47µM	n
OC(c1ccc(-c2ccccc2)cc1)c1ncc(-c2cccc(F)c2)[nH]1 (stereo unspecified)	n	x	n	u	x	x
O=S(=O)(c1ccc(Cl)cc1)N1CCN(Cc2ccc(O)c3ncccc23)CC1	6.51µM	1µM	n	5.8µM	2.82µM	u
Cc1ccc2nc(N(CCN(C)C)C(=O)/C=C/c3cccs3)sc2c1	u	n	u	16.4µM	u	n
CCOCC(=O)Nc1cc(C(F)(F)F)ccc1Oc1cccc(Br)c1	n	n	n	u	n	n
COC(=O)c1ccc(-c2noc(CN(C)CCC3CCCCO3)n2)cc1 (stereo unspecified)	n	5.62µM	n	u	5.62µM	u
CCN1CCN(c2ccc(NC(=O)c3cccc(OCc4ccccc4)c3)cc2)CC1	u	n	-80	u	n	n
Cc1cc(NC(=O)CN2CCN(C/C=C/c3ccccc3)CC2)c([N+](=O)[O-])cc1C	u	n	n	u	n	u
Cc1ccc(S(=O)(=O)N2CCOCC2)cc1C(=O)N1c2ccccc2Sc2ccccc21	u	n	n	23µM	n	u
C=CCSc1nnc(C2CCCN(Cc3ccccc3O)C2)n1C (stereo unspecified)	n	x	x	n	x	x
COc1cccc(CN(C)C(=O)c2ccc(Oc3ccccc3)cc2)c1OC	25.9µM	n	n	20.6µM	n	n
CCc1nc2ccc(C(=O)Nc3cccc(OC)c3)cn2c1N(CC)Cc1cccc(Br)c1	18µM	x	-57	u	x	x
Cn1nc(C(=O)Nc2nc(-c3ccccn3)cs2)c2ccccc2c1=O	4.6µM	x	n	1.3µM	x	u
O=S(=O)(O)c1ccc2c(N=Nc3ccc(S(=O)(=O)O)c4ccccc34)c(O)c(S(=O)(=O)O)cc2c1	u	n[10 µM]	x	u	u	x
CCOc1cc(/C=C(\C#N)C(=O)Nc2ccc(S(N)(=O)=O)cc2)ccc1OCCN1CCOCC1	n	n	n	n	n	n
COc1ccc(-c2noc(=O)n2CC(=O)N2CCC(Cc3ccccc3)CC2)cc1	u	u	n	23µM	u	n
Cc1[nH]c2ccccc2c1C(=O)COC(=O)c1ccccc1O	n	x	n	n	x	u
CCCCCCCCCCCCCC(=O)N[C@H](C)[C@@H](O)c1ccccc1	n[4.12 µM]	n	x	n[4.12 µM]	n	x
COc1cc(NC(=O)c2cc([N+](=O)[O-])ccc2NC(=O)CNCc2ccccn2)cc(OC)c1	n	n	n	u	u	6.5µM
Nc1ccc(Oc2ccccc2-c2ccccc2)cc1	n	x	-57	n	x	x
COCCn1c(=O)c(-c2ccc(OC)cc2)nc2cnc(N3CCNCC3)nc21	u	n	x	u	n	x
SMILES	TDP1 cell CPT	RORg inh	IL-1B inflam inh	TDP1 cell noCPT	VP16 counter	ELG1 repair inh
O=C1CCN(Cc2ccccc2)C=C1c1cccc(O)c1	u	x	n	u	x	n
COC(=O)c1ccc(NC(=O)COC(=O)COc2cccc3c2OC(C)(C)C3)cc1	n	x	n	n	x	u
COC(=O)c1cn(NC(=O)c2cc([N+](=O)[O-])ccc2F)c(=O)c2ccccc12	3.3µM	n	-93	4.6µM	n	u
CN1CCN(c2nc3ccccn3c(=O)c2C=O)CC1	n	n	n	n	n	n
CCN(CC)S(=O)(=O)c1cnccc1N1CCN(c2cccc(Cl)c2)CC1	u	u	-69	16µM	n	u
CC1CCCN(c2ccc(C(=O)OCn3nnc4ccccc4c3=O)cc2[N+](=O)[O-])C1 (stereo unspecified)	u	n	n	u	n	n
COc1cc(S(=O)(=O)Nc2cccc(C)c2)ccc1NC(=O)c1cccnc1	u	n[10 µM]	n	15µM	n	u
Cc1ccc(-c2nc3nc(C)cc(N4CCN(c5cccc(C)c5)C(C)C4)n3n2)cc1 (stereo unspecified)	n	x	x	u	x	x
CC1(C(=O)NS(=O)(=O)c2ccccc2C(F)(F)F)CCN1C(=O)CCC1CCCC1 (stereo unspecified)	n	x	n	n	x	x
Cc1nc(NC(=O)c2ccc(Cl)cc2)sc1Cc1ccc2c(c1)OCO2	4.11µM	u	n	3.66µM	u	u

Compound activity deposited in PubChem BioAssay by National Center for Advancing Translational Sciences (NCATS).
